These results are taken from PubChem BioAssay (NCI).

Each structure is given as a SMILES string. Values joined by “and” are separate entries in the source; they are usually repeats but may differ in a detail not shown here. Identical values can stand only once. The panel holds about 83,000 compounds, 20% with a hit somewhere; the sample as a whole holds those more often.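 Activity criterion: percent growth below 10, measured after cells in 96-well plates were exposed to a single compound concentration for 48 hours.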 Active and inactive are the calls of the source.

What all share (test): NCI-60 one-dose screen, 48 h (100 = growth as untreated, 0 = no growth, -100 = all killed)
One assay deals with BT-549 breast. To be noted: 10 µM unless noted.
The test system of the next assay is MDA-MB-435 melanoma. To be noted: 10 µM unless noted.
The next assay relates to SW-620 colon. To be noted: 10 µM unless noted.
The test system of a further assay is MCF7 breast.
The subject of a further assay is HCT-116 colon. The conditions noted are these: 10 µM unless noted.
A further assay concerns HCC-2998 colon. To be noted: 10 µM unless noted.
The next assay deals with KM12 colon. To be noted: 10 µM unless noted.

As to `COc1cccc2c1cc([N+](=O)[O-])c1c(C(=O)O)cc3c(c12)OCO3`, the growth in the assay with BT-549 breast was 91.7% (inactive) and 102% (inactive); with MDA-MB-435 melanoma it was 93.1% (inactive) and 100% (inactive); with SW-620 colon, 79.5% (inactive) and 109% (inactive); with MCF7 breast (10 µM), 38.2% (inactive) and 94% (inactive); with MCF7 breast (100 µM), 15.3% (inactive) and 2.6% (active); in the assay on HCT-116 colon, 72.4% (inactive) and 92.3% (inactive). The growth in the assay with HCC-2998 colon is 47.7% (inactive) and -1.44% (active); in the assay on KM12 colon it was 84.6% (inactive) and 99.1% (inactive).
Turning to `CCC(=O)OC1CCn2c1nc1c2C(=O)C(C)=C(N2CC2)C1=O` (centres undefined), the growth was -79.1% (active) with BT-549 breast; -83.6% (active) with MDA-MB-435 melanoma; 3.77% (active) with SW-620 colon; -15.6% (active) in the assay with MCF7 breast (10 µM); 1.09% (active) with HCT-116 colon; -52.9% (active) in the assay on HCC-2998 colon. In addition, the growth in the assay on KM12 colon was -35.1% (active).
On to `COC1CC(CC2CCC(C)C(C(C)C(=O)O)O2)OC2(OC(C)(C3CCC(C)(C4OC(C5OC(O)(CO)C(C)CC5C)CC4C)O3)CC2C)C1C` (centres undefined), for which the growth in the assay with BT-549 breast is -52.6% (active); with MDA-MB-435 melanoma it was -91.7% (active); with SW-620 colon, 6.56% (active); in the assay on MCF7 breast (10 µM), 8.04% (active); in the assay with HCT-116 colon it was 3.98% (active); in the assay with HCC-2998 colon, -10% (active). Also, the growth in the assay on KM12 colon was -33.4% (active).
Regarding `Oc1cc[c]([Hg][Cl])cc1`, the growth with BT-549 breast is 128% (inactive); in the assay on MDA-MB-435 melanoma, 96% (inactive); in the assay with SW-620 colon it was 105% (inactive); with MCF7 breast (10 µM), 50.5% (inactive); in the assay on HCT-116 colon, 91% (inactive); with HCC-2998 colon, 114% (inactive). Moreover, the growth with KM12 colon is 97.4% (inactive).
For the compound `Oc1cccc2cccnc12`, the growth is 106% (inactive) and 113% (inactive) and 101% (inactive) in the assay on BT-549 breast; 101% (inactive) and 110% (inactive) and 119% (inactive) in the assay on MDA-MB-435 melanoma; 48.2% (inactive) and 100% (inactive) and 103% (inactive) in the assay with SW-620 colon; 1.86% (active) and 103% (inactive) and 104% (inactive) in the assay on MCF7 breast (10 µM); 47.6% (inactive) and 108% (inactive) and 113% (inactive) in the assay with HCT-116 colon; 100% (inactive) and 103% (inactive) and 123% (inactive) in the assay with HCC-2998 colon. In the assay on KM12 colon, the growth was 102% (inactive) and 106% (inactive) and 103% (inactive).
For the compound `CN1CCN(c2ccc([N+](=O)[O-])c3no[n+]([O-])c23)CC1`, the growth in the assay with BT-549 breast is -64.6% (active); with MDA-MB-435 melanoma, -82.2% (active); with SW-620 colon, -70.9% (active); in the assay with MCF7 breast (10 µM), -49.3% (active); in the assay on HCT-116 colon, -66.5% (active); in the assay with KM12 colon, -82.8% (active).
`CC[C@@]1(O)C(=O)OCc2c1cc1n(c2=O)Cc2cc3ccccc3nc2-1`: the growth is -39.9% (active) in the assay on BT-549 breast; -81.5% (active) with MDA-MB-435 melanoma; -1.68% (active) in the assay with SW-620 colon; 2.07% (active) in the assay on MCF7 breast (10 µM); -12.5% (active) in the assay on HCT-116 colon; -73.8% (active) with HCC-2998 colon. For the same compound, the growth with KM12 colon is -42.1% (active).
For `CC(=O)O[C@H]1C[C@@H]2OC3C=C(C)CCC3(C)[C@@]1(C)[C@@]21CO1` (some centres undefined), the growth was -28.8% (active) and -11.6% (active) in the assay with BT-549 breast; -21.1% (active) and -27.5% (active) in the assay with MDA-MB-435 melanoma; 0.513% (active) and -7.31% (active) in the assay with SW-620 colon; -0.46% (active) and -15% (active) in the assay with MCF7 breast (10 µM); -22.5% (active) and -18.6% (active) in the assay on HCT-116 colon; -27.6% (active) and -20.3% (active) in the assay with HCC-2998 colon. In the assay with KM12 colon, the growth is -21.9% (active) and -43% (active).
For the compound `COc1ccc(OC)c(/C=C/[N+](=O)[O-])c1`, the growth in the assay on BT-549 breast was -45.5% (active); in the assay with MDA-MB-435 melanoma, 7.04% (active); in the assay with SW-620 colon, -38.7% (active); in the assay on MCF7 breast (10 µM), -1.64% (active); in the assay with HCT-116 colon, -81.5% (active); in the assay with HCC-2998 colon it was -82.4% (active). Further, in the assay with KM12 colon, the growth was 11.7% (inactive).
For `Cc1ccc(C(=O)OC(C(=O)O)C(OC(=O)c2ccc(C)cc2)C(=O)O)cc1` (centres undefined) (tested in a mixture with another compound), the growth was 17.5% (inactive) with BT-549 breast; 51.3% (inactive) in the assay on MDA-MB-435 melanoma; 53.4% (inactive) in the assay with SW-620 colon; 14.3% (inactive) in the assay with MCF7 breast (10 µM); 22.1% (inactive) in the assay with HCT-116 colon; 73% (inactive) in the assay on HCC-2998 colon. Further, the growth in the assay on KM12 colon was 58.9% (inactive).
For `COC1=C(C)C(=O)C2=C(C1=O)C(CO)N1C(C#N)C3CC4C(C1C2N1CCOC41)N3C` (centres undefined), the growth was -64.3% (active) in the assay on BT-549 breast; -64.2% (active) in the assay with MDA-MB-435 melanoma; -28% (active) in the assay with SW-620 colon; -0.551% (active) in the assay with MCF7 breast (10 µM); -33.7% (active) with HCT-116 colon; -87.3% (active) in the assay with HCC-2998 colon. Moreover, the growth in the assay with KM12 colon is -60.8% (active).
For `C[C@H]1CCC/C=C/[C@@H]2C[C@H](O)C[C@H]2[C@H](O)/C=C/C(=O)O1`, the growth in the assay with BT-549 breast is 2.5% (active); with MDA-MB-435 melanoma, 0.489% (active); with SW-620 colon, -20.4% (active); in the assay with MCF7 breast (10 µM) it was -11.9% (active); in the assay with HCT-116 colon, -70.8% (active); in the assay on HCC-2998 colon, -49.5% (active). The growth in the assay on KM12 colon was -59.8% (active).
